Test results reported in PubChem BioAssay.
Values without a mark were called inactive. How the calls were made is not given here.

Biological target: Pantothenate synthetase (Mycobacterium tuberculosis (strain ATCC 25618 / H37Rv)) (UniProt P9WIL5)
Assay: Coupled enzyme confirmation of inhibitors against recombinant Mtb PanC (AID 375);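 further: 0% = full reaction with vehicle and 100% = no enzyme background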
Settings: coupled enzyme assay; at 10 µM, active compounds read high

Pantothenate synthetase (Mycobacterium tuberculosis (strain ATCC 25618 / H37Rv)), sequence (P9WIL5 whole entry, looked up): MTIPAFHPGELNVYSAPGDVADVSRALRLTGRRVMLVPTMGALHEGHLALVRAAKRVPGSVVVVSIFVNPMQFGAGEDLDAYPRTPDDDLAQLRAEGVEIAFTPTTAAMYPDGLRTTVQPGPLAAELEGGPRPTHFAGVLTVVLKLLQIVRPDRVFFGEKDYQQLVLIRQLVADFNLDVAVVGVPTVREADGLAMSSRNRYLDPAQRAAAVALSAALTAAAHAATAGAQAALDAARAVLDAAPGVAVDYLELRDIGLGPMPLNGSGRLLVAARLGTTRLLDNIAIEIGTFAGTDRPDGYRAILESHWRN

SMILES | inhibition [%]
COCCN(C(=O)CNC(=O)c1ccco1)C(C(=O)NC1CCCCC1)c1cccc(OC)c1 (stereo not drawn) | 0
COc1ccc(-c2coc3c(CN4CCCCC4)c(O)c(CN4CCCCC4)c(O)c3c2=O)cc1 | 0
CCCCCCn1c(SCCCC)nc2c1c(=O)[nH]c(=O)n2C | 4
COc1ccc(NC(=O)c2oc3ccccc3c2NC(=O)c2ccco2)cc1 | 0
Cc1cc(Nc2ccc(C(=O)O)cc2)n2nc(C)nc2n1 | 7
O=C1OC2(c3ccccc3)C3CCCC2C13 | 3
Cn1c(=O)c2ccccc2n(Cc2ccccc2F)c1=O | 0
Cc1cccc(-n2nnnc2SCc2csc(-c3ccccc3)n2)c1 | 0
COc1ccccc1C(=O)N1CCN(CCc2ccccc2)CC1 | 6
N#CCSc1nc2c(c(C3CC=CCC3)c1C#N)CCC2 (stereo not drawn) | 6
COc1ccc2cnn(-c3ccccc3C)c(=O)c2c1OC | 3
COCCn1nnnc1C(c1cc2ccc(OC)cc2[nH]c1=O)N1CCc2ccccc2C1 (stereo not drawn) | 0
COc1ccc(C2/C(=C(/O)c3cnn(-c4ccccc4)c3C)C(=O)C(=O)N2CCN(C)C)cc1OC (stereo not drawn) | 3
CCc1nc2sc3ccccc3c(=O)c2c(=O)n1Cc1ccco1 | 0
COc1ccc(C(=O)CN2C(=O)NC3(CCCc4ccccc43)C2=O)cc1OC (stereo not drawn) | 0
COc1cccc(CNC(=O)C2CCN(C(=O)N(C)C)CC2)c1 | 2
COc1ccc(-c2noc(CCC(=O)NCCCN3CCC(Cc4ccccc4)CC3)n2)cc1 | 0
CCCCn1nnnc1SCC(=O)N1CCN(C(=O)c2ccco2)CC1 | 0
C=CCn1cnc2c(NCc3ccccc3)ncnc21 | 4
COc1cccc(-c2cc(C(=O)NCc3ccc(Cl)cc3)no2)c1 | 0
O=C(NCC1CCCO1)c1cccc(N2CCCC2=O)c1 (stereo not drawn) | 0
COc1cccc(NC(=O)C2CCN(c3ncccn3)CC2)c1 | 2
CN(C)CCCC1(c2ccc(F)cc2)OCc2cc(C#N)ccc21 (stereo not drawn) | 0
